Active and inactive are the calls of the source.
Experiments:
[1] = E. coli DRC41 culture turbidity changes, primary screen, E. coli filamentation inducer project, strain DRC41, OD650, 48 h (AID 1152);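 also: E. coli MC1000 strain DRC41 lacking acrAB efflux pump and sulA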; settings: E. coli DRC41 (acrAB sulA), higher = more signal, called active from +8 up or from −8 down
[2] = small-molecule binders of probe aLefty1, primary screen, biochemical, small-molecule microarray, 635/667 nm fluorescence (AID 1153); settings: higher = more signal;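 also: score merges spot fluorescence with signal-to-noise ratio from the scanned slide images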
[3] = PSAC antagonists in infected red cells, primary screen, cell-based, P. falciparum Indochina, OD700, 1 h (AID 1154); settings: P. falciparum Indochina infected RBC osmotic lysis, higher = more signal, called active from +8 up or from −8 down
[4] = PSAC antagonists in infected red cells, primary screen, cell-based, P. falciparum Indochina, OD700, 2 h (AID 1155);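 also: lysis reports solute entry through the parasite surface anion channel PSAC; channel blockers reduce lysis of infected cells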; settings: P. falciparum Indochina infected erythrocytes, osmotic lysis OD700; higher = more signal, called active from +8 up or from −8 down
[5] = osmotic lysis modulators in infected erythrocytes, primary screen, PSAC antagonist project, cell-based, P. falciparum Indochina, OD700, 3 h (AID 1156); settings: higher = more signal, called active from +8 up or from −8 down
[6] = PSAC antagonists in infected red cells, primary screen, cell-based, P. falciparum Indochina, OD700, 18 h (AID 1157); settings: P. falciparum Indochina infected erythrocytes, osmotic lysis OD700, 18 h; higher = more signal, called active from +8 up or from −8 down
[7] = modulators of S6 phosphorylation in cells, primary screen, cell-based, A549, cytoblot, luminescence, serum-stimulated (AID 1158); settings: A549 phospho-S6 cytoblot, 5 h, higher = more signal;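 also: serum-stimulated A549 lung adenocarcinoma cells; signal is phosphorylated S6 detected by cytoblot immunostaining with HRP secondary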
[8] = target: NADPH oxidase 2 (Homo sapiens) (UniProt P04839); experiment: NOX2-dependent H2O2 signal modulators, primary screen, NOX inhibitor project, cell-based, HEK293-NOX2, PMA-stimulated, Amplex Red fluorescence (AID 1159); settings: 45 min, higher = more signal, called active from +8 up or from −8 down; also: test concentration not given here
Sequence of NADPH oxidase 2 (Homo sapiens) (P04839 whole entry, looked up): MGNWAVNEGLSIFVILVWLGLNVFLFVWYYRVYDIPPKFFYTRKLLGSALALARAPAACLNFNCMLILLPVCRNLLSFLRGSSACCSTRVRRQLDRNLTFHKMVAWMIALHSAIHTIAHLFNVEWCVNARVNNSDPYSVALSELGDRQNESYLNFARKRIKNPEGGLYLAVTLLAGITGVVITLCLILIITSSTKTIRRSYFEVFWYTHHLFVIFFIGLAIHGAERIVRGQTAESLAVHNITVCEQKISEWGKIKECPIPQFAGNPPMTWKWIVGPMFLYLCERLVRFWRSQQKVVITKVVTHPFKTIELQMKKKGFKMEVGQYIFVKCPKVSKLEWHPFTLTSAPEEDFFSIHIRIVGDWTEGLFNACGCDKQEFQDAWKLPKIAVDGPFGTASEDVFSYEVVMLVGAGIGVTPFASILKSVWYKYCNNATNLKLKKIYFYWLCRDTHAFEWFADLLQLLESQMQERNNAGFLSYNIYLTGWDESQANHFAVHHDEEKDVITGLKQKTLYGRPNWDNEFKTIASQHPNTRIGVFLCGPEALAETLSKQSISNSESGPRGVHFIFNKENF

[9] = target: NADPH oxidase 4 (Homo sapiens) (UniProt Q9NPH5); experiment: NOX4-dependent H2O2 signal modulators, primary screen, NOX inhibitor project, cell-based, HEK293-NOX4, tetracycline-induced, Amplex Red fluorescence (AID 1160); settings: 45 min, higher = more signal, called active from +8 up or from −8 down
Sequence of NADPH oxidase 4 (Homo sapiens) (Q9NPH5 whole entry, looked up): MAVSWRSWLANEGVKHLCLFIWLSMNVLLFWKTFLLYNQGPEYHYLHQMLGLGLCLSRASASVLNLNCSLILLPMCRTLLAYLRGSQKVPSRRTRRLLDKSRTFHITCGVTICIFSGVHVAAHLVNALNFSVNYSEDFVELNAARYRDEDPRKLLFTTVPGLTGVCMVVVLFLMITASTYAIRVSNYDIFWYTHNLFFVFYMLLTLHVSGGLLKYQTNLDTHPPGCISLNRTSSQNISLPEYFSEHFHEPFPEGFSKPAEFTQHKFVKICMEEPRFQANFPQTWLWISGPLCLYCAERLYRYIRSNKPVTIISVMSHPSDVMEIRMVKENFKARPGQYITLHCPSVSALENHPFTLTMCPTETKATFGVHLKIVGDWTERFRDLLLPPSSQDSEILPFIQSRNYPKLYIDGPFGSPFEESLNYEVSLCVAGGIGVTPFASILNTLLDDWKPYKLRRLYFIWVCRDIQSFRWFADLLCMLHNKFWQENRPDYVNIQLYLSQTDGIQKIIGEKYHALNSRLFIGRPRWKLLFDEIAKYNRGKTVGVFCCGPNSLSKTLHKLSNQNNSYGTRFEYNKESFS

[10] = target: NADPH oxidase 5 (Homo sapiens) (UniProt Q96PH1); experiment: NOX5-dependent H2O2 signal modulators, primary screen, NOX inhibitor project, cell-based, HEK293-NOX5, Amplex Red fluorescence (AID 1161); settings: HEK293-NOX5, ionomycin, 45 min, higher = more signal
Sequence of NADPH oxidase 5 (Homo sapiens) (Q96PH1 whole entry, looked up): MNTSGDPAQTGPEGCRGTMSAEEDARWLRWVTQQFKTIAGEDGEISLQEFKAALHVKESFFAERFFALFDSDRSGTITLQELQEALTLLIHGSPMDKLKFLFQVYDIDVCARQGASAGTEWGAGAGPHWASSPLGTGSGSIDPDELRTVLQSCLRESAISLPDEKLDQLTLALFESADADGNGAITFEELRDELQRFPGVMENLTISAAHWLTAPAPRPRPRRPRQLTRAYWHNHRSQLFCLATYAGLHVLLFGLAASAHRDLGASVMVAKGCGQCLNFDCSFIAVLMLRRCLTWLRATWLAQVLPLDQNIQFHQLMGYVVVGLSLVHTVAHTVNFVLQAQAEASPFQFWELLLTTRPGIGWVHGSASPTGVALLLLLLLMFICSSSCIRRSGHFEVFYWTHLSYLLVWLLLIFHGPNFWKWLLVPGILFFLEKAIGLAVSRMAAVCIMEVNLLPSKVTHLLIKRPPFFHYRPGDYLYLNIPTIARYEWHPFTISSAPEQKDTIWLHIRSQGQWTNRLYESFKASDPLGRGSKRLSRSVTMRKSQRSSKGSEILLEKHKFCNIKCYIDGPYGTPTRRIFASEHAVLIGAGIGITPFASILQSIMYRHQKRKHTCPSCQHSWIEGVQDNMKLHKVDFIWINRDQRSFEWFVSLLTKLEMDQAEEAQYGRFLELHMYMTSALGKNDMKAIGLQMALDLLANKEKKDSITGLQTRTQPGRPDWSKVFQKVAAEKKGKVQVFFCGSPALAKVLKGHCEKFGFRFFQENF

| SMILES | z-score [1] | composite z-score [2] | z-score [3] | z-score [4] | z-score [5] | z-score [6] | z-score [7] | z-score [8] | z-score [9] | z-score [10] |
| --- | --- | --- | --- | --- | --- | --- | --- | --- | --- | --- |
| C=CCOC(=O)[C@H]1[C@@H]2C(=O)O[C@@H](c3ccccc3)[C@@H](c3ccccc3)N2[C@@H](c2ccc(OCCOC(=O)[C@@H]3C[C@@H]4C(=O)N5CCC[C@H]5C(=O)N4[C@@H]3c3ccc(O)cc3)cc2)[C@]12C(=O)Nc1ccccc12 | 0.891 (inactive) | 0.137 | 2.72 (inactive) | 1.04 (inactive) | 2.96 (inactive) | 0.668 (inactive) | 0.193 | 1.64 (inactive) | 1.21 (inactive) | 1.57 |
| NC(=O)NCC#Cc1ccc2c(c1)[C@]1(C(=O)N2)[C@H](C(=O)N2CCCCCCC2)[C@H]2C(=O)O[C@H](c3ccccc3)[C@H](c3ccccc3)N2[C@@H]1c1ccc(OCCO)cc1 | -0.518 (inactive) | 1.4 | 2.66 (inactive) | 0.66 (inactive) | 0.391 (inactive) | 0.286 (inactive) | -0.378 | 1.35 (inactive) | -1.11 (inactive) | -0.67 |
| COc1ccc(CCNC(=O)[C@@H]2c3ccccc3C(=O)N(Cc3ccc(OC(F)(F)F)cc3)[C@H]2c2ccc(CO)cc2)cc1 | -0.989 (inactive) | -0.291 | 4.16 (inactive) | 0.385 (inactive) | 2 (inactive) | 0.623 (inactive) | -0.404 | -1.69 (inactive) | -0.245 (inactive) | -3.56 |
| COCCCNC(=O)[C@@]1(C)c2ccccc2C(=O)N(Cc2cc(C(F)(F)F)cc(C(F)(F)F)c2)[C@H]1c1ccc(CO)cc1 | 0.811 (inactive) | -0.0969 | 3.5 (inactive) | -0.185 (inactive) | -0.583 (inactive) | 0.472 (inactive) | -0.434 | -1.09 (inactive) | -0.274 (inactive) | -0.706 |
| COCC1=C2[C@@H](CCc3ccccc3)OB(O)C[C@@H]2[C@@H]2C(=O)N(Cc3ccccc3)C(=O)[C@@H]2C1 | -0.536 (inactive) | -0.0573 | 1.75 (inactive) | -0.0799 (inactive) | -0.558 (inactive) | 0.0831 (inactive) | 0.533 | -0.0858 (inactive) | 0.552 (inactive) | 0.974 |
| Cc1ccc(S[C@]2(C(=O)NC3CC3)CC(=O)N(C3CCCCC3)[C@@H]2c2ccc(CO)cc2I)cc1 | 0.639 (inactive) | 0.112 | 6.07 (inactive) | 0.898 (inactive) | -0.0504 (inactive) | 0.427 (inactive) | -0.208 | 0.655 (inactive) | -0.194 (inactive) | 1.38 |
| COc1cc2c(cc1O)C(C)N(Cc1cccc(OC(F)(F)F)c1)CC2 (stereo not given) | 0.126 (inactive) | -0.0015 | 2.96 (inactive) | 0.328 (inactive) | 2.09 (inactive) | 0.573 (inactive) | -0.0952 | -3.51 (inactive) | -2.46 (inactive) | -3.03 |
| C=CCC(OC(C)=O)[C@@H]1[C@@H](N(Cc2ccc(-c3ccccc3)cc2)C(=O)Cc2ccc(F)cc2)c2cc(OCCCO)ccc2N1C(=O)c1ccc2ccccc2n1 (stereo not given in full) | 1.51 (inactive) | 0.22 | 0.879 (inactive) | 1.19 (inactive) | -0.385 (inactive) | 0.505 (inactive) | 0.374 | -0.632 (inactive) | 0.631 (inactive) | 1.95 |
| CC(C)N1C(=O)[C@@]2(c3ccc([N+](=O)[O-])cc3)CC(=O)N(CC34CC5CC(CC(C5)C3)C4)[C@@H]2c2ccc(CO)cc21 | 0.0258 (inactive) | 1.04 | 0.297 (inactive) | 0.328 (inactive) | 0.0625 (inactive) | 0.131 (inactive) | -0.561 | 0.306 (inactive) | -0.0646 (inactive) | 0.607 |
| O=C(O)[C@@]1(Cc2ccccc2)N=C(c2ccc(OCCCO)cc2)O[C@H]1c1ccccc1 | 0.922 (inactive) | -0.251 | 3.67 (inactive) | 0.132 (inactive) | -0.466 (inactive) | 0.445 (inactive) | -0.134 | 0.18 (inactive) | 0.864 (inactive) | 1.33 |
| C=CCOC(=O)[C@@H]1[C@H]2C(=O)O[C@H](c3ccccc3)[C@H](c3ccccc3)N2[C@H](c2ccc(OCCOC(=O)[C@@H]3C[C@@H]4C(=O)NCC(=O)N4[C@@H]3c3cccc(OCCO)c3)cc2)[C@@]12C(=O)Nc1ccc(I)cc12 | -0.407 (inactive) | 0.42 | 2.11 (inactive) | 0.636 (inactive) | 1.64 (inactive) | 0.572 (inactive) | -0.5 | 1.72 (inactive) | 1.19 (inactive) | 1.37 |
| COC(=O)C(CC#Cc1ccc2c(c1)[C@]1(C(=O)N2)[C@H](C(=O)NC[C@H](O)c2ccccc2)[C@H]2C(=O)O[C@H](c3ccccc3)[C@H](c3ccccc3)N2[C@@H]1c1ccc(OCCO)cc1)C(=O)OC | -0.658 (inactive) | 1.78 | 5.95 (inactive) | 2.11 (inactive) | 0.0313 (inactive) | 1.1 (inactive) | 0.161 | 1.39 (inactive) | 0.865 (inactive) | 1.41 |
| [N-]=[N+]=Nc1ccccc1[C@@H]1OC(c2ccc(OCCCO)cc2)=N[C@]1(CCS(=O)(=O)c1ccccc1)C(=O)N1CCOCC1 | 0.325 (inactive) | 0.701 | 30.4 (active) | 25.4 (active) | 0.736 (inactive) | 6.38 (inactive) | -0.444 | -1.54 (inactive) | 1.47 (inactive) | 1.47 |
| COC(=O)[C@@]1(Cc2ccccc2)[C@H]2c3cc(C(=O)N(C)C)n(Cc4c(-c5ccccc5)noc4C)c3C[C@H]2CN1C(=O)c1ccccc1 | -2.11 (inactive) | 0.324 | 2.98 (inactive) | 1.2 (inactive) | 0.57 (inactive) | 1.11 (inactive) | -0.505 | 0.931 (inactive) | 1.32 (inactive) | 1.1 |
| C=CCNC(=O)[C@@H]1[C@H]2C(=O)O[C@H](c3ccccc3)[C@H](c3ccccc3)N2[C@H](c2ccccc2OCCO)[C@@]12C(=O)Nc1ccc(C#CC3=CCCCC3)cc12 | 1.51 (inactive) | 0.454 | 1.78 (inactive) | -0.144 (inactive) | -0.458 (inactive) | 0.0442 (inactive) | 2.36 | 0.646 (inactive) | -1.35 (inactive) | -4.4 |
| COC(=O)[C@@]1(Cc2ccccc2)N=C(c2ccc(OCCCO)cc2)O[C@H]1c1ccccc1N=[N+]=[N-] | 0.388 (inactive) | 0.129 | 29.2 (active) | 24.1 (active) | 1.79 (inactive) | 5.76 (inactive) | 0.661 | -2.01 (inactive) | 0.373 (inactive) | -1.06 |
| O=C1C2C=CC(C(O)c3ccc(F)cc3)N(Nc3ccccc3)C2C(=O)N1c1ccccc1 (stereo not given) | -0.789 (inactive) | 0.374 | 10.2 (active) | 2.02 (inactive) | 0.0089 (inactive) | 1.24 (inactive) | -0.931 | -1.77 (inactive) | -3.42 (inactive) | -1.96 |
| CC(C)C[C@@H]1NC(=O)[C@H]2C[C@@H](C(=O)NCCCCCNC(=O)CS)[C@@H](c3cccc(OCCO)c3)N2C1=O | -0.586 (inactive) | -0.0511 | 2.59 (inactive) | 0.505 (inactive) | -0.47 (inactive) | 0.327 (inactive) | -0.592 | 2.16 (inactive) | 1.21 (inactive) | 0.93 |
| CCOC(=O)C1=CC[C@@H](c2ccccc2Cl)N(S(=O)(=O)c2ccc(C)cc2)C1 | 0.0023 (inactive) | 0.276 | 4.85 (inactive) | -0.477 (inactive) | -0.981 (inactive) | -1.69 (inactive) | 0.676 | 0.358 (inactive) | -0.832 (inactive) | -0.93 |
| COc1cc(CO)ccc1OC(C)=O | 1.48 (inactive) | -0.157 | -0.92 (inactive) | -1.73 (inactive) | -0.798 (inactive) | -2.47 (inactive) | 1.03 | -4.55 (inactive) | -1.36 (inactive) | -0.667 |
| O=C1O[C@@H](c2ccccc2)[C@@H](c2ccccc2)N2[C@@H](c3ccc(OCCO)cc3)[C@]3(C(=O)Nc4ccc(C#CC5=CCCCC5)cc43)[C@@H](C(=O)O)[C@H]12 | -0.584 (inactive) | -0.0827 | -3.36 (inactive) | -1.76 (inactive) | -10.6 (active) | -0.957 (inactive) | -0.106 | 1.67 (inactive) | -1.08 (inactive) | -0.216 |
| CCCCC(CC)C(O)C1C=CC2C(=O)N(c3ccccc3)C(=O)C2N1Nc1ccccc1 (stereo not given) | -1.61 (inactive) | 0.448 | 1.1 (inactive) | -0.627 (inactive) | 2.18 (inactive) | -1.72 (inactive) | 1.14 | -2.98 (inactive) | -5.21 (inactive) | -5.76 |
| C=CC[C@@]1(C(=O)O)N=C(c2ccc(OCCCO)cc2)O[C@@H]1c1ccccc1N=[N+]=[N-] | 0.232 (inactive) | 0.546 | 33.9 (active) | 32.2 (active) | 2.2 (inactive) | 8.02 (active) | -0.567 | -0.973 (inactive) | 1.14 (inactive) | 0.518 |
| COc1cccc(C(=O)O[C@H]2CC[C@]3(C)C4=C(CCC3C2(C)C)[C@]2(C)CC[C@H]([C@H](C)CCCC(C)C)[C@@]2(C)CC4)c1 (stereo not given in full) | 3.47 (inactive) | 0.0752 | -0.264 (inactive) | -0.611 (inactive) | -0.306 (inactive) | -1.63 (inactive) | 0.801 | -0.606 (inactive) | 0.0302 (inactive) | 0.689 |
| COC(=O)[C@@]1(Cc2ccccc2)[C@H]2c3cc(C(=O)N4CCCC4)n(Cc4ccc(C)o4)c3C[C@H]2CN1C(=O)c1ccccc1 | -1.71 (inactive) | 0.198 | 1.63 (inactive) | 0.547 (inactive) | 0.278 (inactive) | 0.52 (inactive) | -0.504 | -0.254 (inactive) | -0.867 (inactive) | -1.17 |
| O=C1OCCC/C=C\[C@H]2OC34C=CCN(Cn5nnc6ccccc65)C(=O)[C@H]3N(CCCCCO)C(=O)[C@@H]4C12 (stereo not given in full) | 0.246 (inactive) | 0.278 | 2.6 (inactive) | 0.0767 (inactive) | -0.212 (inactive) | 0.479 (inactive) | -0.339 | 0.871 (inactive) | -0.167 (inactive) | 1.15 |

— PubChem BioAssay
